Laboratory results from PubChem BioAssay AID493185 (National Center for Advancing Translational Sciences (NCATS), 2011).
Unmarked numbers belong to inactive results. Calls of active or inactive are those of the source. The call rests on the fitted dose curve; in most records, active means well fitted activation curve with a large enough effect; inconclusive means small, poorly fitted or top-dose-only effect; inactive means no such curve, though single readings can be large or run the other way.

experiment: Counterscreen for Identifying a Potential Treatment of Ataxia-Telangiectasia: Hit Validation; conditions: cell-free AlphaLISA/AlphaScreen artifact counterscreen, PBS only, no cells; series mostly up to 76.9 µM; activation: at the top concentration; on activation: 0% is about no effect
Summary of the method: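 Without cells, compounds at up to 76.7 uM final were combined with premixed anti-pKAP1/anti-KAP1 AlphaLISA bead reagents, protease inhibitors and lysis buffer; signal read after 6 hr at 25C to flag assay-platform artifacts.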
Potency means the concentration at half of the fitted maximal effect.

Structure (SMILES)	activation	Potency
COc1cccc(OC)c1C(=O)NC(=O)Nc1c(C)cccc1C	-29.3%	
CCOc1cccc(C(=O)Nc2ccccc2N2CCN(C(=O)C(C)C)CC2)c1	5.74%	
Clc1cccc(CN2CCC(Cc3ccccc3)CC2)c1	-6.77%	
COc1ccccc1C(=O)NC(=O)Nc1cccc(Cl)c1	1.64%	
CCCCN(c1nc2ccccc2nc1Cl)S(=O)(=O)c1ccc(C)cc1	-15.8%	
Cc1ccc(C(=O)Nc2sc3c(c2C(=O)O)CCCCC3)o1	-5.74%	
COc1ccc(NCc2cc(=O)oc3cc(NC(C)=O)ccc23)cc1	-11.5%	
COc1ccccc1Nc1nc(NCCCN(C)C)nc(N)c1[N+](=O)[O-]	-13.8%	
COc1cc(CCC(C)NCc2ccccc2)ccc1O (stereo not given)	3.76%	
COc1cccc(C2C(C(N)=O)=C(C)Nc3nc(CCCO)nn32)c1 (stereo not given)	9.02%	
COc1cccc(OCCc2c(C)n[nH]c2C)c1	-2.46%	
NCC(=O)c1cccc2ccc[n+]([O-])c12	-3.01%	
Cc1cc2nc3ccc(=[N+](C)C)cc-3sc2cc1N		26 µM (active)
Cc1cccc(C)c1NC(=O)COC(=O)c1cc(=O)c2ccccc2o1	-16.9%	
Cc1nn(C)c(Cl)c1CN1CCN(C2CCCC2)C(CCO)C1 (stereo not given)	-13.5%	
CN(C)S(=O)(=O)c1cccc(C(=O)N=C2N=C3C=CC(Cl)=CN3Cc3ccccc32)c1	8.46%	
O=C(O)c1nccnc1C(=O)Nc1ccccc1-c1ccccc1	9.02%	
COc1ccc(-n2c(=S)[nH]c3ccccc3c2=S)cc1	-17.2%	
COC1=C(N)C(=O)c2nc(-c3nc(C(=O)O)c(C)c(-c4ccc(OC)c(OC)c4O)c3N)ccc2C1=O	-20.5%	
O=C(O)CCC(=O)NN1C(=O)c2ccccc2NC1c1ccco1 (stereo not given)	-18%	

Structure (SMILES)	activation	Potency
CNC(=S)N/N=C/c1ccc2c(c1)OCCO2	-17.7%	
Cc1ccc(OCC(=O)N(Cc2cccs2)C2CCS(=O)(=O)C2)cc1C (stereo not given)	0.752%	
CCOC(=O)NC(C(Cl)(Cl)Cl)S(=O)(=O)c1ccccc1 (stereo not given)	-9.77%	
S=c1[nH]nc(C2CCCCC2)n1/N=C/c1ccc(Br)cc1	-2.26%	
CN(C)Cc1ccc(F)cc1Sc1cc(Cl)ccc1Cl	7.69%	
CCCCCCCCCn1ccc(=N)cc1	-13.1%	
CC1Cc2ccccc2N1C(=O)CSc1nnnn1-c1ccc2c(c1)OCCO2 (stereo not given)	18.8%	
CCOc1cccc(/C=C/c2ccc3cccc(O)c3n2)c1OC	-10.7%	
O=C(NC(=O)c1c(F)cccc1F)Nc1ccccc1SC(F)F	9.02%	
Cc1ccc(C)c(-c2csc(Nc3ncccn3)n2)c1	0%	
Cc1ccccc1OCC(=O)Nc1cccc(C(=O)O)c1	33.8%	
O=C1NC(=Nc2ccccc2)CS1	-1.5%	
O=C(O)c1ccc(/C=C/c2nc3ccccc3c(=O)[nH]2)cc1	-12%	
CC(C)Nc1nc(Oc2ccc(=O)n(-c3ccccc3)n2)nc(N(C)C)n1	4.51%	
O=C(OCCc1cc2ccccc2c(=O)o1)c1cccc(Br)c1	3.08%	
CNC(=O)c1ccc(-c2cc3onc(-c4ccccc4)c3c(=O)n2C)cc1	-19.2%	
CCNC(=S)N(CCc1c(C)[nH]c2ccccc12)Cc1cccnc1	-1.64%	
Cn1c(=O)[nH]c(=O)c2[nH]c(N(Cc3ccccc3)Cc3ccccc3)nc21	-27%	
Cc1ccccc1S(=O)(=O)Oc1ccc2ccc(O)cc2c1	-9.84%	
Cc1ccc2c(c1)C(c1ccccc1)N(C(=O)CC(C)C)CC(=O)N2 (stereo not given)	13.5%	
